Assay results as given in PMC7862700, “An all-to-all approach to the identification of sequence-specific readers for epigenetic DNA modifications on cytosine”.

Experiments:
Assay in all cases: DAPPL (digital affinity profiling via proximity ligation, sequencing); 10 mM Tris-HCl pH 7.5, 50 mM NaCl, 1 mM DTT, 4% glycerol, room temperature, 30 min; GST-TFs on glutathione beads, 16-mer random dsDNA library, 0.1% formaldehyde crosslink after washing; high values mean tight binding
FEV = biological target: T1, FEV (Homo sapiens, UniProt Q99581 1-238); details: protein: recombinant; tags: N-terminal GST; dsDNA, one strand shown
T1 sequence: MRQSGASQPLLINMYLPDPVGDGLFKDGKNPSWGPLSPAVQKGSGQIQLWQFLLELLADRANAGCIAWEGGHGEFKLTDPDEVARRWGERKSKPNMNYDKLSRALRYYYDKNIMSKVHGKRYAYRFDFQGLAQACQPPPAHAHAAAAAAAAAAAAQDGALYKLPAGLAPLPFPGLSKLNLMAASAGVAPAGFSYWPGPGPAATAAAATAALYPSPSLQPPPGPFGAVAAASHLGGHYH
Summary of the method: (§1)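 The binding signal reported is, for every hexamer, its read frequency for a factor over its read frequency for the tag-only sample. Reads came from pools of yeast-expressed, GST-fused human transcription factors on glutathione beads, barcoded with DNA and mixed with that sample, which were incubated with 200 nmole of a random double-stranded 16-mer DNA library in Tris/NaCl/DTT/glycerol buffer at room temperature for 30 min. After washing, the pools were crosslinked with 0.1% formaldehyde, proximity-ligated with BsaI/T4 ligase for 1 h at 37 °C, PCR-amplified and sequenced on an Illumina NextSeq500.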

ETV5 = ETV5 (Homo sapiens, UniProt P41161 1-510); details: protein: recombinant; tags: N-terminal GST; dsDNA, one strand shown
Chain of ETV5 (P41161 whole entry): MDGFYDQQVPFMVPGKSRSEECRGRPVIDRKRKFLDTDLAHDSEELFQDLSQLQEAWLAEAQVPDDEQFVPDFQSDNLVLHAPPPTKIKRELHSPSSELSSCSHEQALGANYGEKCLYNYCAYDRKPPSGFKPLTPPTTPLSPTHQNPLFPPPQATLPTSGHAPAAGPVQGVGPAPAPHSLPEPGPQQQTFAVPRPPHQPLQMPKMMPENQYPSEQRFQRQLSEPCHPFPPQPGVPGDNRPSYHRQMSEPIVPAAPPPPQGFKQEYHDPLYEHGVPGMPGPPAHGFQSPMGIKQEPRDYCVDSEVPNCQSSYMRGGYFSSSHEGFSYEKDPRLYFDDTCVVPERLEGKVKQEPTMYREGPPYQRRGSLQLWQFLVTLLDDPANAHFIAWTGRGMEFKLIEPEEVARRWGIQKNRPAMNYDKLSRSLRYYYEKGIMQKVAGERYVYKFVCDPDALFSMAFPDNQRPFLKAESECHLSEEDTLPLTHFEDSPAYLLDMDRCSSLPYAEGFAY
Summary of the method: as §1

HSF1 = HSF1 (Homo sapiens, UniProt Q00613 1-529); details: protein: recombinant; tags: N-terminal GST; chain copies: 3; dsDNA, one strand shown
Chain of HSF1 (Q00613 whole entry): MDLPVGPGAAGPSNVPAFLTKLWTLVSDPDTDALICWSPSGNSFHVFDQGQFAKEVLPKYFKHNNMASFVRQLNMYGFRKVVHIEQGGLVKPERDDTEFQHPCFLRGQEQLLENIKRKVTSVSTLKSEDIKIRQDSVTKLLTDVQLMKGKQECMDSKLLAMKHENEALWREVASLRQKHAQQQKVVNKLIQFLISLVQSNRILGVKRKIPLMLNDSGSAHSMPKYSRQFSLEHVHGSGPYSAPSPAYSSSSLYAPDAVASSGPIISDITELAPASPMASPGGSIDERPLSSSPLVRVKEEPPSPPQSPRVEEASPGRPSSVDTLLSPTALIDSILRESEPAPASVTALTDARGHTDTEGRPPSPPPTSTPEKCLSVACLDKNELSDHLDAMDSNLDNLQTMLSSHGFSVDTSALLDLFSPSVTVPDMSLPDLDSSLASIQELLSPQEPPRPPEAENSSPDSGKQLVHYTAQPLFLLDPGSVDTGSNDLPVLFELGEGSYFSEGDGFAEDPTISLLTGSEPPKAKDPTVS
Summary of the method: as §1

SPIC = biological target: T2, SPIC (Homo sapiens, UniProt Q8N5J4 1-248); details: protein: recombinant; tags: N-terminal GST; dsDNA, one strand shown
T2 sequence: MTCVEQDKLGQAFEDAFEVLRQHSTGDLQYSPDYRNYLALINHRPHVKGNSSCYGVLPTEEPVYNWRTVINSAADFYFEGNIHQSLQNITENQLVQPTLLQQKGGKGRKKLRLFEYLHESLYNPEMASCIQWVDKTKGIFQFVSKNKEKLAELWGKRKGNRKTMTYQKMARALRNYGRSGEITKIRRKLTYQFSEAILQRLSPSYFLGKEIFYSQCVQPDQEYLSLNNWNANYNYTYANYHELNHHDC
Summary of the method: as §1

ELF4 = ELF4 (Homo sapiens, UniProt Q99607 1-663); details: protein: recombinant; tags: N-terminal GST; dsDNA, one strand shown
Chain of ELF4 (Q99607 whole entry): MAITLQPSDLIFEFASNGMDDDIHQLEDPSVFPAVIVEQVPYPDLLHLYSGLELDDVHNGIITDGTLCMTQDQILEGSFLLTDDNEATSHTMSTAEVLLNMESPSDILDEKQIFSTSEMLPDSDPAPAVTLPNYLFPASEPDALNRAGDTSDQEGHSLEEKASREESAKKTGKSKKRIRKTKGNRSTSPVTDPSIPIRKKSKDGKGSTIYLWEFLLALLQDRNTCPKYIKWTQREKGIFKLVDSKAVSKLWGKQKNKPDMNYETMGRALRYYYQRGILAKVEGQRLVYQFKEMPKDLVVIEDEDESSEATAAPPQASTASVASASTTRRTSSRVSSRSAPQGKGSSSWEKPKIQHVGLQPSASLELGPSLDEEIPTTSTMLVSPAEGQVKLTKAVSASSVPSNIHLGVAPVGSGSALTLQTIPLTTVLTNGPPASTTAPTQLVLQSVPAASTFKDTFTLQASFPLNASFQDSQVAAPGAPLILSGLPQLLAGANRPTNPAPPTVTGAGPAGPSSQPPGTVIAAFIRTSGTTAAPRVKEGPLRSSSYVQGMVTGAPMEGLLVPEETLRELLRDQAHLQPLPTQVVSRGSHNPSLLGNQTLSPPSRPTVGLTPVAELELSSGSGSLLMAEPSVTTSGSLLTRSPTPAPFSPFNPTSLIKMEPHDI
Summary of the method: as §1

ELK4 = biological target: T3, ELK4 (Homo sapiens, UniProt P28324-2 1-405); details: protein: recombinant; tags: N-terminal GST; dsDNA, one strand shown
T3 sequence: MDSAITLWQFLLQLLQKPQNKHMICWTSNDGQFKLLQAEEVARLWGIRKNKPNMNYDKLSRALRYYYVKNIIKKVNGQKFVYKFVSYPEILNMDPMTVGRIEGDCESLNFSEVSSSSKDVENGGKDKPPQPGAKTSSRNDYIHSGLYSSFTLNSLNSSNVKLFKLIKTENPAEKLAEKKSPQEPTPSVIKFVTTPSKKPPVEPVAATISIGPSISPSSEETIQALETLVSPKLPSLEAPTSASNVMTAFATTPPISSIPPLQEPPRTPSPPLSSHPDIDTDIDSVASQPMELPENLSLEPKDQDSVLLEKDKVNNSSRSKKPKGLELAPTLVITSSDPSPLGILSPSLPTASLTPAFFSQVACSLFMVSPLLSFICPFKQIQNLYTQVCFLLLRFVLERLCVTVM
Summary of the method: as §1

ETV2 = biological target: T4, ETV2 (Homo sapiens, UniProt O00321 1-342); details: protein: recombinant; tags: N-terminal GST; dsDNA, one strand shown
T4 sequence: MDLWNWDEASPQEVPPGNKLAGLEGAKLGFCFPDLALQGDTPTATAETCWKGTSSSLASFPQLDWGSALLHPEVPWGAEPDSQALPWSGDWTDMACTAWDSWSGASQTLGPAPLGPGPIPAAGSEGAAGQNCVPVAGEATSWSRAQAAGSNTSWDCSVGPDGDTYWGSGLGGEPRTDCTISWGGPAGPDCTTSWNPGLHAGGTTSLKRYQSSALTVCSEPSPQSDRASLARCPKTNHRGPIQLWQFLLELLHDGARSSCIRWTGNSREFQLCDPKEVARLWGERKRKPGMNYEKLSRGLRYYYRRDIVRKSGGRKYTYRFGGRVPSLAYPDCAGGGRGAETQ
Summary of the method: as §1

ELF3 = biological target: T5, ELF3 (Homo sapiens, UniProt P78545 1-371); details: protein: recombinant; tags: N-terminal GST; dsDNA, one strand shown
T5 sequence: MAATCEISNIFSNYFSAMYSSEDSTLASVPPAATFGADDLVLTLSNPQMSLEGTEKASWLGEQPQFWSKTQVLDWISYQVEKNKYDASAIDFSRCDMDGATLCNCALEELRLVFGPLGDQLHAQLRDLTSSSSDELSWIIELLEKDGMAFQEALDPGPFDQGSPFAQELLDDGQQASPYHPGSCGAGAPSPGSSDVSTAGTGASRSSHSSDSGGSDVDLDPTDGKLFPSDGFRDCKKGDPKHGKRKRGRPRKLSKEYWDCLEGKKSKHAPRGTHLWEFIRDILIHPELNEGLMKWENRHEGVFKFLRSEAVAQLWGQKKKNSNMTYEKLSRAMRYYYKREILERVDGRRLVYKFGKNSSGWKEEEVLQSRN
Summary of the method: as §1

CRX = CRX (Homo sapiens, UniProt O43186 1-299); details: protein: recombinant; tags: N-terminal GST; dsDNA, one strand shown
Chain of CRX (O43186 whole entry): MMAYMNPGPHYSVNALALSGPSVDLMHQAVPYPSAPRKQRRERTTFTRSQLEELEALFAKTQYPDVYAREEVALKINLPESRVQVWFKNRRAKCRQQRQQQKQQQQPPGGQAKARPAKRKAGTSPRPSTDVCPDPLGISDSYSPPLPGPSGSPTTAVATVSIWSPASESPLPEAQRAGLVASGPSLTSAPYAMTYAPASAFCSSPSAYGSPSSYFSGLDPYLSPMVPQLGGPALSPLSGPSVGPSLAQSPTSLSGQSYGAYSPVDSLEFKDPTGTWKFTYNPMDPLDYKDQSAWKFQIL
Summary of the method: as §1

ETV1 = ETV1 (Homo sapiens, UniProt P50549 1-477); details: protein: recombinant; tags: N-terminal GST; dsDNA, one strand shown
Chain of ETV1 (P50549 whole entry): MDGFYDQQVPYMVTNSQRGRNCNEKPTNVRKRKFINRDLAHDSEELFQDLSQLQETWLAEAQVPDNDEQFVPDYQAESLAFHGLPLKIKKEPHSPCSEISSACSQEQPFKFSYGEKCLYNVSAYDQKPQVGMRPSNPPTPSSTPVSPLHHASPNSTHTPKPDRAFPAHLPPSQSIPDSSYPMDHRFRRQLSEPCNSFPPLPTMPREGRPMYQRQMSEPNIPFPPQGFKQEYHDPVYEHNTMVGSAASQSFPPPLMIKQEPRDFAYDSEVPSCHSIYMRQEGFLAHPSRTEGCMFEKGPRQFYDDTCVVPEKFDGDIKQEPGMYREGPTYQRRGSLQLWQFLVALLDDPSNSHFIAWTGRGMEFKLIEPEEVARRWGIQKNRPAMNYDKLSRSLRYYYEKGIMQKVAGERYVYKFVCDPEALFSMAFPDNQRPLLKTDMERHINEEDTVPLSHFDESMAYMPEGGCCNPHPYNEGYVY
Summary of the method: as §1

ERF = biological target: T6, ERF (Homo sapiens, UniProt P50548 1-548); details: protein: recombinant; tags: N-terminal GST; dsDNA, one strand shown
T6 sequence: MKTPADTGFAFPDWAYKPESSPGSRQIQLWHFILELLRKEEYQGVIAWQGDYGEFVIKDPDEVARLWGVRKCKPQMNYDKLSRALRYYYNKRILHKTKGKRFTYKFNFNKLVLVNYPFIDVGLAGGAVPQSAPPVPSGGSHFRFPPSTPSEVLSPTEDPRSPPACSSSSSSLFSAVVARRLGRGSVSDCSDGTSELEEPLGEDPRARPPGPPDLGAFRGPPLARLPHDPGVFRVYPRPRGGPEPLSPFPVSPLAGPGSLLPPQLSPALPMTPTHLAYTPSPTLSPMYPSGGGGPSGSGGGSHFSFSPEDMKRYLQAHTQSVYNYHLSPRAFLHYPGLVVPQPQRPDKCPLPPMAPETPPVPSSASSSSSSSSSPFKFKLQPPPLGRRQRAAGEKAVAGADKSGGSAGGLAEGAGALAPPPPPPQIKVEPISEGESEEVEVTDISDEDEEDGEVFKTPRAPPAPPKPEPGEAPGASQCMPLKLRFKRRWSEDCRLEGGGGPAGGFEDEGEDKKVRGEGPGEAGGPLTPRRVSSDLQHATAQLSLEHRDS
Summary of the method: as §1

ETV3L = biological target: T7, ETV3L (Homo sapiens, UniProt Q6ZN32 1-361); details: protein: recombinant; tags: N-terminal GST; dsDNA, one strand shown
T7 sequence: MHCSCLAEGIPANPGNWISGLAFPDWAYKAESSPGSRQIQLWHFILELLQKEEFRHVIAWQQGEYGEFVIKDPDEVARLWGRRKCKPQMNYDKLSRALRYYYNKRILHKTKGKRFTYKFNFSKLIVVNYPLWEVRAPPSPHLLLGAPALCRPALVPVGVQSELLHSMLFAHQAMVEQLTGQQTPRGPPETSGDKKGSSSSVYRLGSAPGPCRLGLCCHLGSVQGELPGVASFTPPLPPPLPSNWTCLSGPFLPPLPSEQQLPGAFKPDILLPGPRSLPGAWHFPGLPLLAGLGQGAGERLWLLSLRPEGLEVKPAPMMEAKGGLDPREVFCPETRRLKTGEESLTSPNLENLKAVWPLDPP
Summary of the method: as §1

ETS2 = biological target: T8, ETS2 (Homo sapiens, UniProt P15036 1-469); details: protein: recombinant; tags: N-terminal GST; dsDNA, one strand shown
T8 sequence: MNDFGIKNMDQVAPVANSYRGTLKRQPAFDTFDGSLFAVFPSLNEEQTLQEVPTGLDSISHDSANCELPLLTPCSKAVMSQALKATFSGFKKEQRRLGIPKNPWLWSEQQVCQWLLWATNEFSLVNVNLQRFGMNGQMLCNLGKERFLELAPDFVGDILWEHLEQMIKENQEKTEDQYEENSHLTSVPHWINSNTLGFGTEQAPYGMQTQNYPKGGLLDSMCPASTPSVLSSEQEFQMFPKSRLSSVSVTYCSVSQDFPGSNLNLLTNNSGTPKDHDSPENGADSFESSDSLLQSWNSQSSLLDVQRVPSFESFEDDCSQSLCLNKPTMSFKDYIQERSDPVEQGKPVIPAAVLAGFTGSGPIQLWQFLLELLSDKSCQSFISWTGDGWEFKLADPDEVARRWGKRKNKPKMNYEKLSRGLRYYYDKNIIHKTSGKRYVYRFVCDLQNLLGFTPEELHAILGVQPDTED
Summary of the method: as §1

SPDEF = biological target: T9, SPDEF (Homo sapiens, UniProt O95238 1-335); details: protein: recombinant; tags: N-terminal GST; dsDNA, one strand shown
T9 sequence: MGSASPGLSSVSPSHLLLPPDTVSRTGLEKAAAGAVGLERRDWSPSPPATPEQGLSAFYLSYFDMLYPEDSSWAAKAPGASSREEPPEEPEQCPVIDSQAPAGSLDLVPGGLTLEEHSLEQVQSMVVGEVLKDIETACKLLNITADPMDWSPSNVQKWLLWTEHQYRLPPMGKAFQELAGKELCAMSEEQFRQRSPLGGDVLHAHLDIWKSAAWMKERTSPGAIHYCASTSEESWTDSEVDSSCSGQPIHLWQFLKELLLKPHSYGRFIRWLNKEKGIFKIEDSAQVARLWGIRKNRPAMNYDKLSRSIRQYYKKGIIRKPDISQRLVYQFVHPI
Summary of the method: as §1

ETV7 = biological target: T10, ETV7 (Homo sapiens, UniProt Q9Y603 1-341); details: protein: recombinant; tags: N-terminal GST; dsDNA, one strand shown
T10 sequence: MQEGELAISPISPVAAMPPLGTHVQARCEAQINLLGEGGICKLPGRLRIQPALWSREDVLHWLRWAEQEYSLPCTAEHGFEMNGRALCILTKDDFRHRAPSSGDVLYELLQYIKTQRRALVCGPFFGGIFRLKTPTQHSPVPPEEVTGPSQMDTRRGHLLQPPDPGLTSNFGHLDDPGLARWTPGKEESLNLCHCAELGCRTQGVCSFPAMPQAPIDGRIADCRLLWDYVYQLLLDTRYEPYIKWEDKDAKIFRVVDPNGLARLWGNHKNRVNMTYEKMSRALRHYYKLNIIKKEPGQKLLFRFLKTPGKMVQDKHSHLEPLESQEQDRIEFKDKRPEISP
Summary of the method: as §1

ELF5 = biological target: T11, ELF5 (Homo sapiens, UniProt Q9UKW6-2 1-255); details: protein: recombinant; tags: N-terminal GST; dsDNA, one strand shown
T11 sequence: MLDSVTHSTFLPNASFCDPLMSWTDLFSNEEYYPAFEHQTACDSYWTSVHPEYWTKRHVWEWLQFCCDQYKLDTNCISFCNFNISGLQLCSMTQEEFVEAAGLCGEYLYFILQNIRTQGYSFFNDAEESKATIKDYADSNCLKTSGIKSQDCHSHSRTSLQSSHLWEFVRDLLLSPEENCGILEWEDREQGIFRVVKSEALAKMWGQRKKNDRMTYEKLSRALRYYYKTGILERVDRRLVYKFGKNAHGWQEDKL
Summary of the method: as §1

ETV3 = biological target: T12, ETV3 (Homo sapiens, UniProt P41162-2 1-143); details: protein: recombinant; tags: N-terminal GST; dsDNA, one strand shown
T12 sequence: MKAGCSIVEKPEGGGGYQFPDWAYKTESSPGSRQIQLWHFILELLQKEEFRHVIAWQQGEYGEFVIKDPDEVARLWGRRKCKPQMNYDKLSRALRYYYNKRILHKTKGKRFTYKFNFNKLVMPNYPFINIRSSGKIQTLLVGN
Summary of the method: as §1

ETV6 = ETV6 (Homo sapiens, UniProt P41212 1-452); details: protein: recombinant; tags: N-terminal GST; dsDNA, one strand shown
Chain of ETV6 (P41212 whole entry): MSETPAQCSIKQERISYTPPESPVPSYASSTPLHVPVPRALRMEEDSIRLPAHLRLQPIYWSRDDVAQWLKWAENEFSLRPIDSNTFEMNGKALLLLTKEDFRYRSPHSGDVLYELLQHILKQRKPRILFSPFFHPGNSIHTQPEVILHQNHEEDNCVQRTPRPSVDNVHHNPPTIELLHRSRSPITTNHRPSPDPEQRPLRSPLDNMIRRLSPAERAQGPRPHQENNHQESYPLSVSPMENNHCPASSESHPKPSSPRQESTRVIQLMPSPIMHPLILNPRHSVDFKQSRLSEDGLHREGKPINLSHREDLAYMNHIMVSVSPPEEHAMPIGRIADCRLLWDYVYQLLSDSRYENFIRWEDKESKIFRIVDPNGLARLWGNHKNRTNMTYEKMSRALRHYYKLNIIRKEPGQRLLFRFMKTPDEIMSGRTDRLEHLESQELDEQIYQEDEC
Summary of the method: as §1

Sequence: ATGGAA
- binding signal (FEV): 1.16 fold enrichment (6-mer frequency, TF over GST control)
- binding signal (ETV5): 1.16 fold enrichment (6-mer frequency, TF over GST control)
- binding signal (HSF1): 1.86 fold enrichment (6-mer frequency, TF over GST control)
- binding signal (SPIC): 1.22 fold enrichment (6-mer frequency, TF over GST control)
- binding signal (ELF4): 1.19 fold enrichment (6-mer frequency, TF over GST control)
- binding signal (ELK4): 1.13 fold enrichment (6-mer frequency, TF over GST control)
- binding signal (ETV2): 1.26 fold enrichment (6-mer frequency, TF over GST control)
- binding signal (ELF3): 1.16 fold enrichment (6-mer frequency, TF over GST control)
- binding signal (CRX): 1.22 fold enrichment (6-mer frequency, TF over GST control)
- binding signal (ETV1): 1.24 fold enrichment (6-mer frequency, TF over GST control)
- binding signal (ERF): 1.23 fold enrichment (6-mer frequency, TF over GST control)
- binding signal (ETV3L): 1.18 fold enrichment (6-mer frequency, TF over GST control)
- binding signal (ETS2): 1.23 fold enrichment (6-mer frequency, TF over GST control)
- binding signal (SPDEF): 1.2 fold enrichment (6-mer frequency, TF over GST control)
- binding signal (ETV7): 1.35 fold enrichment (6-mer frequency, TF over GST control)
- binding signal (ELF5): 1.13 fold enrichment (6-mer frequency, TF over GST control)
- binding signal (ETV3): 1.2 fold enrichment (6-mer frequency, TF over GST control)
- binding signal (ETV6): 1.28 fold enrichment (6-mer frequency, TF over GST control)
